Test results published in ChEMBL document CHEMBL3988442, “University of Dundee, Small-Polar-MMV Screening Library” (2021).
Out of some 48,000 compounds screened, about 13,000 (27%) showed an effect of 50% or more. The list shows a part of the results.

Tested on: Wolbachia pipientis
Assay: Anti-Wolbachia Cell-Based Screen
Assay type: functional
Design: scale not given: in the data most compounds retested in dose-response had high values
Details: 5 µM

Compared with `CCc1ncc2c(n1)CN(Cc1nc(-c3cccs3)no1)CC2`, `Cc1ncc2c(n1)CN(Cc1nc(-c3cccs3)no1)CC2` is higher in “Percent Effect” value: 94.19% for the first, 104.1% for the second.

First: CCc1ncc2c(n1)CN(Cc1cccc3c1OCCO3)CC2
Second: Cc1ncc2c(n1)CN(Cc1cccc3c1OCCO3)CC2
The “Percent Effect” value of the first is higher: -19.5% for the first, -20.45% for the second.

Going from `CC(C)c1ncc2c(n1)CN(Cc1nc(-c3cccs3)no1)CC2` to `c1csc(-c2noc(CN3CCc4cncnc4C3)n2)c1`, the “Percent Effect” value rises from 1.311% to 93.12%.

First: c1cc(CN2CCc3cncnc3C2)c2c(c1)OCCO2
Second: COc1ccc(-c2noc(CN3CCc4cncnc4C3)n2)cc1
The “Percent Effect” value of the first is higher: 51.63% for the first, -16.15% for the second.

Compared with `CC(C)c1nc2c(n1C)CCN(Cc1nc(-c3cccs3)no1)C2`, `Cn1nc2c(cc1=O)CN(Cc1nc(-c3cccs3)no1)CC2` is lower in “Percent Effect” value: -3.537% for the first, -4.413% for the second.

First: CCc1ncc2c(n1)CN(Cc1nc(-c3ccsc3)no1)CC2
Second: c1csc(-c2noc(CN3CCc4c(ncn4C4CC4)C3)n2)c1
The “Percent Effect” value of the first is lower: -2.841% for the first, -1.185% for the second.

Going from `O=C(NC1(c2nnn(CC3CC3)n2)CCCC1)c1ccccc1` to `CCC(Nc1nnnn1-c1ccccc1)C(=O)NC1CCSCC1` (stereo not given), the “Percent Effect” value rises from -31.69% to 2.585%.

Compared with `CCc1nc(C)c(C(=O)N2CCCC(c3noc(C)n3)C2)s1` (stereo not given), `Cc1cc(-c2cnn(CCNC(=O)Cc3ccccn3)c2C2CC2)on1` is higher in “Percent Effect” value: -3.627% for the first, 116.9% for the second.

Going from `CN(C)c1ccc(CCCNC(=O)NCC(O)c2cccs2)cc1` (stereo not given) to `CC1CCN(C(CNC(=O)CCn2cccn2)c2cccs2)CC1` (stereo not given), the “Percent Effect” value falls from 15.76% to 3.155%.

Going from `CN1CCN(CCCNC(=O)C2CCCCC2)CC1` to `CC(C)N(C)C(=O)C1CCN(Cc2cc3c(cc2O)CCC3)CC1`, the “Percent Effect” value rises from -13.83% to 3.726%.

Going from `Cc1cc(-c2cnn(CCNC(=O)CCn3cccn3)c2C2CC2)on1` to `CCC(NCCn1cccn1)C(=O)Nc1cc(C)on1` (stereo not given), the “Percent Effect” value falls from 139.3% to -12.89%.

First: O=C(O)C(F)(F)F.O=S(=O)(C1CC1)N1CCc2onc(COc3ccccn3)c2C1
Second: CN1CCN(C(=O)CCc2ccccc2)Cc2cccnc21.O=C(O)C(F)(F)F
The “Percent Effect” value of the first is lower: -9.105% for the first, -4.699% for the second.

First: Cn1cnc2c1CCN(CC(O)c1ccc(S(C)(=O)=O)cc1)C2 (stereo not given)
Second: COc1cc(C(=O)NS(=O)(=O)c2ccc(C#N)cc2)ccc1C
The “Percent Effect” value of the first is lower: 1.592% for the first, 127.1% for the second.

Compared with `Cc1ccoc1C(=O)NCC(c1ccccc1Cl)N1CCOCC1` (stereo not given), `O=C(O)C1(Oc2ccccc2F)CCN(C/C=C/c2ccco2)CC1` is higher in “Percent Effect” value: -4.275% for the first, 10.04% for the second.

First: CC(O)CN1CC(C)(C)CN(C(=O)CCc2ccccc2)CC1=O (stereo not given)
Second: CCCC(O)CN1CC(C)(C)CN(C(=O)CCc2ccccc2)CC1=O (stereo not given)
The “Percent Effect” value of the first is higher: 108.2% for the first, 81.6% for the second.

Compared with `CCc1nc(C(=O)N2CCN(C(=O)CCc3ccccc3)CC2)c[nH]1`, `O=C(CCc1ccccc1)N1CCn2cc(CN3CCCC3)nc2C1` is higher in “Percent Effect” value: -3.201% for the first, 5.739% for the second.

First: CCN1CC(C)(C)CN(C(=O)CCc2ccccc2)CC1=O
Second: CN1CC(C)(C)CN(C(=O)CCc2ccccc2)CC1=O
The “Percent Effect” value of the first is higher: 98.77% for the first, 83.23% for the second.

First: CC(C)(O)CN1CC(C)(C)CN(C(=O)CCc2ccccc2)CC1=O
Second: COCC(O)CN1CC(C)(C)CN(C(=O)CCc2ccccc2)CC1=O (stereo not given)
The “Percent Effect” value of the first is lower: 88.99% for the first, 110.7% for the second.

Compared with `Oc1ccc(-c2c(-c3ccccc3)ncn2C2CCNC2)cc1` (stereo not given), `CCCN1CCC(Nc2cc(-c3ccccc3)ccc2OC)CC1` is higher in “Percent Effect” value: 5.17% for the first, 9.804% for the second.

Compared with `COc1cc2c(cc1C1CC(=O)NCc3nc(N(C)C)sc31)CCC2` (stereo not given), `CSc1ccc2cc(CN(C)CCc3cn[nH]c3)c(=O)[nH]c2c1` is higher in “Percent Effect” value: -15.52% for the first, 4.017% for the second.

First: CC1N(C)C(=O)COC12CCN(C(=O)CCc1ccccc1)CC2 (stereo not given)
Second: CN1C(=O)CC(C(=O)O)C12CCN(Cc1ccc(Cl)cc1F)CC2 (stereo not given)
The “Percent Effect” value of the first is lower: 0.4061% for the first, 5.202% for the second.

Compared with `CC(=O)NCC(=O)N1Cc2nccn2CC(CN(C)C(C)C)C1.O=C(O)C(F)(F)F` (stereo not given), `CC(=O)NCC(=O)N1Cc2nccn2CC(COc2cccnc2)C1.O=C(O)C(F)(F)F` (stereo not given) is higher in “Percent Effect” value: -7.594% for the first, 111.9% for the second.

Going from `CC(=O)NCC(=O)N1Cc2nccn2CC(CN2CCCC2=O)C1` (stereo not given) to `CC(C)NC(=O)N1Cc2nccn2CC(CN2CCCC2)C1.O=C(O)C(F)(F)F` (stereo not given), the “Percent Effect” value falls from 14.08% to 12.37%.

Compared with `CC(C)NC(=O)N1Cc2nccn2CC(COc2cccnc2)C1.O=C(O)C(F)(F)F` (stereo not given), `CCOc1ccccc1CNC(=O)N(CC)C(C)c1cccnc1` (stereo not given) is lower in “Percent Effect” value: 96.94% for the first, 2.92% for the second.

Compared with `Cn1cc(Br)cc(NC(=O)CC(C)(C)C)c1=O`, `CCc1ccccc1CNC(=O)CNC(=O)C(C)(C)C` is lower in “Percent Effect” value: 3.241% for the first, -5.244% for the second.

First: CC(C)(C)C(=O)NCc1cnn2ccccc12
Second: CC(C)OCc1ccccc1CNC(=O)C(C)(C)C
The “Percent Effect” value of the first is lower: -7.626% for the first, 99.75% for the second.

Going from `CC(COc1ccccc1)NS(C)(=O)=O` (stereo not given) to `CC(C)S(=O)(=O)C(C)C(=O)NCc1ccccc1COc1ccccc1` (stereo not given), the “Percent Effect” value rises from -8.999% to 92.84%.

Compared with `CC(C)OCc1ccccc1CNC(=O)C(C)S(=O)(=O)C(C)C` (stereo not given), `CC(C)S(=O)(=O)C(C)C(=O)NCc1ccccc1OCc1ccccc1` (stereo not given) is higher in “Percent Effect” value: 93.94% for the first, 96.24% for the second.

First: CC(C)NC(=O)NCc1ccccc1NS(=O)(=O)c1ccccc1
Second: CC(C)C(=O)NCc1ccccc1NS(=O)(=O)c1ccccc1
The “Percent Effect” value of the first is higher: 15.1% for the first, -3.24% for the second.

First: CC(C)OCc1ccc(CNC(=O)CC(F)(F)F)cc1
Second: CC(C)S(=O)(=O)C(C)C(=O)NCc1cccc(N2CCCCC2=O)c1 (stereo not given)
The “Percent Effect” value of the first is higher: 28.04% for the first, 12.9% for the second.

Compared with `Cc1cc(C(=O)N2CC(=O)Nc3cnccc32)c(Cl)cc1F`, `COc1cc(C(=O)NS(=O)(=O)c2cccc(C#N)c2)cc(Cl)c1OC` is higher in “Percent Effect” value: -6.598% for the first, 0.151% for the second.

Compared with `COc1ccc(N2CCCC3(C2)CN(c2nncs2)CCO3)cc1` (stereo not given), `O=C(Cc1ccsc1)NCC1Cn2nnc(-c3ccoc3)c2CO1` (stereo not given) is higher in “Percent Effect” value: -4.383% for the first, -0.8336% for the second.

First: O=C(NCc1ccccc1CO)C1COc2ccccc21 (stereo not given)
Second: N#Cc1ccc(S(=O)(=O)NC(=O)c2ccc3c(c2)COC3)cc1
The “Percent Effect” value of the first is higher: -7.77% for the first, -13.21% for the second.

Compared with `C=C(C)CN(CC)C(=O)CN1CCCC1C(=O)N(C)C` (stereo not given), `CC(C)(C)C(=O)NCCC(=O)NS(=O)(=O)c1cccc(C#N)c1` is lower in “Percent Effect” value: 1.656% for the first, -5.738% for the second.

Going from `COc1ccc(C(=O)NS(=O)(=O)c2cncc(Br)c2)cc1OC` to `COc1cc(C(=O)NS(=O)(=O)c2cccc(C#N)c2)cc(OC)c1Br`, the “Percent Effect” value rises from -20.98% to 100.1%.

Going from `CSc1ccsc1C(=O)NS(=O)(=O)c1cccc(C#N)c1` to `COc1cc(C(=O)NS(=O)(=O)c2cccc(C#N)c2)ccc1C`, the “Percent Effect” value rises from -50.61% to 0.1033%.

Compared with `COc1cc(C(=O)NS(=O)(=O)c2cccc(C#N)c2)cc(OC)c1C`, `CCOc1cc(C(=O)NS(=O)(=O)c2cccc(C#N)c2)ccc1OC` is higher in “Percent Effect” value: 111.6% for the first, 121% for the second.

With `N#Cc1ccc(C(=O)NS(=O)(=O)c2ccc(F)c(F)c2)cc1` the “Percent Effect” value was 6.651%.
